# Laboratory results as given in PubChem BioAssay (NCATS).
# Inconclusive results are not listed. The source made the active and inactive calls. Calls follow the shape of the dose curve; as a rule, active = well fitted cell-killing curve with a large enough effect; inconclusive = small, poorly fitted or top-dose-only effect, or effect the other way; inactive = flat fitted curve, though single readings scatter.
# Test system: Tov112D
# Experiment: Primary qHTS to identify gynecologic anti-cancer compounds using libraries of approved drugs and bioactive compounds (AID 1345084); also: nearly all actives have a fitted effect of over 55% in size
# Conditions: Gynecologic cancer cell panel viability, ATPlite luminescence, 48 h; series mostly up to 57.5 µM; activity change, negative = cytotoxicity: at the top concentration
# Summary of the method: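 Luminescence from the ATPlite ATP-monitoring reagent indicates viable cell number; lower signal means cytotoxicity. Cells received compound 16 h after seeding and were exposed for 48 h across five concentrations.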
# % is scaled to controls: 0 for no effect and ±100 for the full control effect.
row,Structure (SMILES),"activity change, negative = cytotoxicity"
1,CC(C)c1ccc(NC(=O)C(c2ccccc2)N(C)C(=O)Cc2c[nH]c3ccccc23)cc1 (stereo not drawn),-2.67% (inactive)
2,Cc1cc(C)c(NC(=O)N(Cc2ccc3c(c2)Cc2ccccc2-3)C2CCCCCC2)c(C)c1,4.44% (inactive)
3,CN(Cc1ccc(C(=O)O)cc1)c1ccc(OCc2c(-c3c(Cl)cccc3Cl)noc2C2CC2)nc1C(F)(F)F,-8.95% (inactive)
4,Cn1nccc1Nc1nccc(-c2ccn([C@H](CO)c3ccc(Cl)c(F)c3)c(=O)c2)n1,3.02% (inactive)
5,C[N+]1(C)[C@@H]2CC[C@H]1CC(OC(=O)C(O)c1ccccc1)C2 (stereo partly drawn),7.88% (inactive)
6,CC1CCN(c2cc(NC(=O)c3ccccc3)ncn2)CC1,-24.5% (inactive)
7,CCOc1ccc(-c2nc(-c3cccc4c3CCC4NCCO)no2)cc1OCC (stereo not drawn),7.32% (inactive)
8,CCC(=O)c1cc(-c2ccc(Cl)cc2)n(-c2ccc(S(N)(=O)=O)cc2)c1C,-4.16% (inactive)
9,COc1cc2nc(-c3cc(F)ccc3O)nc(N[C@@H]3CNC[C@H]3C(C)(C)O)c2cc1OC,11.5% (inactive)
10,COc1cccc(NC[C@@H](O)Cn2c3ccc(Br)cc3c3cc(Br)ccc32)c1,1.21% (inactive)
11,COc1c(N2CC3CCCNC3C2)c(F)cc2c(=O)c(C(=O)O)cn(C3CC3)c12 (stereo not drawn),16.2% (inactive)
12,COc1ccc(-c2c(C)c(C(=O)NN3CCCCC3)nn2-c2ccc(Cl)cc2Cl)cc1,-4.27% (inactive)
13,C[C@H](NC(=O)C(C)(C)Oc1ccc(C(F)(F)F)cn1)[C@@H](Cc1ccc(Cl)cc1)c1cccc(C#N)c1,-25.8% (inactive)
